# Compound activity as filed in PubChem.
# POLH inh: qHTS for Inhibitors of Polymerase Eta | DNA polymerase eta (Homo sapiens), Q9Y253 | recombinant Pol eta, fluorescent DNA replication assay | Potency, µM (series often up to 114 µM), without a hit: at the highest dose activity change, negative = inhibition, hits mostly inhibitors | actives 1.2% (n = 390,000) | AID 588591, 2011; further: on the % scale 0 is the no-effect control and ±100 the full control effect
#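 Fluorescent replication assay: 50 nM final substrate added after a 15 min room-temperature compound preincubation with 10 nM enzyme. Signal taken at 0 min and again at 10 min.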
# POLI inh: qHTS for Inhibitors of Polymerase Iota. DNA polymerase iota (Homo sapiens), Q9UNA4. Pol iota fluorescent replication assay, 10 min. Potency, µM (titrated, usually from 115 µM), for inactives: top-dose activity, negative = inhibition, hits mostly inhibitors. actives 1% (n = 390,000). AID 588590, 2011
# Target sequence (Q9UNA4 whole entry, looked up): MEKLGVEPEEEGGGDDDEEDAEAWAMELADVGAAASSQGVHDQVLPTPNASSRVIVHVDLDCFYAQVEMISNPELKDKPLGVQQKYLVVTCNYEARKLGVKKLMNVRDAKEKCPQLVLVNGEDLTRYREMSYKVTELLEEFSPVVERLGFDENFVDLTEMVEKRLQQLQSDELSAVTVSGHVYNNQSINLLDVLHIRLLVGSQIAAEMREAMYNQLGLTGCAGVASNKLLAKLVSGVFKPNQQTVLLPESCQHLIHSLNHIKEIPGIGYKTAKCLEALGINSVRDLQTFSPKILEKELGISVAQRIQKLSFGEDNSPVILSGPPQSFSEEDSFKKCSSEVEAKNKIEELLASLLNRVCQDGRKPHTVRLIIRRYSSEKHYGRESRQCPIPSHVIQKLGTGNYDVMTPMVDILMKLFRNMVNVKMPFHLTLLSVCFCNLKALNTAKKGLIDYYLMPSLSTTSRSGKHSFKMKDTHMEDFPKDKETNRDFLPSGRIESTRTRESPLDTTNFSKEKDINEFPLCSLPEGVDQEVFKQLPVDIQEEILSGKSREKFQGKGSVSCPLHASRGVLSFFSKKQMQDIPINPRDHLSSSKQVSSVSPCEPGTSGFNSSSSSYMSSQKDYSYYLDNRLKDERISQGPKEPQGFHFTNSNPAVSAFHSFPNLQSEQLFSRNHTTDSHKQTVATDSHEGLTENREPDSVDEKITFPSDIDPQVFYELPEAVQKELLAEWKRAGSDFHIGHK
#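 Pol iota at 10 nM preincubated 15 min with compounds at room temperature; reaction started with fluorescent substrate, 50 nM final. Fluorescence read kinetically at 0 and 10 min; buffer-only wells as negative control.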
# Pol kappa inh: qHTS for Inhibitors of Polymerase Kappa | DNA polymerase kappa (Homo sapiens), Q9UBT6 | purified Pol kappa, fluorescent DNA synthesis assay, 10 min | Potency, µM (series often up to 107 µM), without a hit: top-dose activity, negative = inhibition, hits mostly inhibitors | actives 0.53% (n = 400,000) | AID 588579, 2011; further: on the % scale 0 is the no-effect control and ±100 the full control effect
#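 Enzyme at 10 nM met test compounds for 15 min at room temperature. Substrate addition (50 nM final) began the reaction, which was monitored by fluorescence at 0 and 10 min.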
# FEN1 inhibitor: qHTS Assay for the Inhibitors of Human Flap endonuclease 1 (FEN1); actives 0.35% (n = 390,000); AID 588795, 2011; P39748; Potency, µM (doses to about 114 µM), for the others: at the highest dose activity change, negative = inhibition, actives largely listed as inhibitors; Recombinant FEN1 flap cleavage, fluorescence, 15 min; further: on the % scale 0 is the no-effect control and ±100 the full control effect; nearly all actives have a fitted effect of over 65% in size
#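 In this screen, 50 nM flap DNA substrate was added to 10 nM FEN1 pretreated with compound for 15 min at room temperature; cleavage was followed with reads at 0 and 15 min, and Hill fitting gave concentration–response parameters.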
# POLB inh: qHTS Assay for Inhibitors of DNA Polymerase Beta; Potency, µM (series often up to 114 µM), for inactives: top-dose activity change, negative = inhibition, actives largely listed as inhibitors; actives 1.3% (n = 340,000); Pol beta primer extension/strand displacement, fluorescence kinetic; further: on the % scale 0 is the no-effect control and ±100 the full control effect
#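 Reaction started by 50 nM substrate onto compound-treated Pol beta (10 nM, 15 min preincubation, room temperature); plates read at 0 min and 10 min. Normalized concentration-effect data fitted by four-parameter Hill equation.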
# WRN inhibitor: qHTS for Inhibitors of WRN Helicase | actives 0.46% (n = 360,000) | Potency, µM (series often up to 114 µM), without a hit: at the highest dose activity change, negative = inhibition, most hits filed as inhibitors | WRN helicase unwinding, fluorescent forked duplex, kinetic; further: on the % scale 0 is the no-effect control and ±100 the full control effect; nearly all actives have a fitted effect of over 55% in size
#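 Enzyme (20 nM final) and test compound sit together 15 min at room temperature before substrate addition. Substrate is a single-forked duplex oligonucleotide (100 nM) labelled with fluorophore and quencher, with 2 mM ATP; helicase unwinding raises red fluorescence, read kinetically.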
# Numbers without * were called inactive; ? = inconclusive; . = not tested or not shown; [ ] = dose if it differs, or a comment. Hits are enriched below; roughly 2.4% of the tested compounds scored in any of these assays. The call rests on the fitted dose curve; in most records, active means well fitted curve in the direction sought with a large enough effect; inconclusive means small, poorly fitted or top-dose-only effect, or another doubt; inactive means no such curve, though single readings can be large; an effect the other way counts as inactive or inconclusive. Potency means the concentration at half of the fitted maximal effect.
SMILES,POLH inh,POLI inh,Pol kappa inh,FEN1 inhibitor,POLB inh,WRN inhibitor
CCNc1ccc(Br)cc(C(=O)/C=C/c2ccc(Cl)cc2)c1=O,40µM*,?,?,-4%,28µM*,-15%[11.6 µM]
CCC1S/C(=N/C(=O)NC2CCCCC2)NC1=O (stereo not given),-4%,?,1%,-4%,15%,4%
Nc1c(C(=O)Nc2nccs2)sc2nc(-c3cccs3)cc(C(F)(F)F)c12,?,-12%,1%,-5%,45µM*,-10%
COc1ccc(C(=O)N2CCC3(CC2)CN(C(=O)NC(C)C)C3)cc1,.,.,1%[60.1 µM],.,.,.
CC(=O)c1cccc(NC(=O)CSc2nc(C3CC3)nc3ccccc23)c1,-18%,25µM*,-35%,-23%,?,-28%
COc1cc(C2Nc3cccc4cccc(c34)N2)cc(OC)c1OC(C)=O,?,?,-29%,32µM*,4%,-19%
CC1=C(CO)C(=O)OC([C@@H](C)C2CC[C@H]3C4C[C@H]5O[C@]56[C@@H](O)C=CC(=O)[C@]6(C)C4CC[C@]23C)C1 (stereo not given in full),50µM*,?,-18%,-8%,?,?
COc1cc2nc(N3CCNCC3)nc(N)c2cc1OC,?,-18%,?,56µM*,?,?
CCc1oc(C(=O)O)cc1CN(CC)CC,4%,-12%,-5%,-7%,1%,-8%
Cc1ccc(/C=C/C(=O)O)cc1S(=O)(=O)Nc1ccccc1C(=O)O,45µM*,60%,-16%,4%,?,2%[11.6 µM]
O=C(/C=C/c1ccco1)NC(=S)Nc1cccc([N+](=O)[O-])c1,50µM*,?,?,-23%,40µM*,?
CC1=Nc2ccccc2/C1=C\c1nc(-c2ccccc2)oc1O,-8%,?,-1%,-3%,-13%,-3%
O=S(=O)(c1ccc(F)cc1)N1CCN(c2nc(-c3cccc(Br)c3)nc3ccccc23)CC1,.,-5%,2%,11%,.,.
O=C(O)CCc1ccc(-c2ccccc2)n1Cc1ccco1,16µM*,?,?,0%,-2%,?
O=C(COC(=O)CSc1ccc([N+](=O)[O-])cc1)NCCc1ccccc1,-21%,42%,-12%,1%,.,-16%
O=C(CCCn1c(=S)[nH]c2cc3c(cc2c1=O)OCO3)NCc1cccc(Cl)c1,-17%,45µM*,?,?,1%,-3%[11.6 µM]
COc1ccc(Cn2c(C(=O)O)c(CNC3CCCCCC3)c3ccc(OC)cc32)cc1,-13%,-5%,4%,6%,-1%,.
Cc1ccc(C(=O)c2cn(Cc3ccc(Cl)cc3)c3nc(C)ccc3c2=O)cc1,-8%,7%,-14%,12%,-30%,.
NS(=O)(=O)c1cc(C(=O)N=Nc2c(O)[nH]c3ccccc23)ccc1Cl,?,50µM*,-31%,-21%,22µM*,-7%[11.6 µM]
Cc1ccc(CNC(=O)c2nc(-c3ccc(Cl)cc3)n3c2CCCCC3)cc1,-24%,7%,-25%,-21%,-3%,.
CCCOc1ccc(N)cc1N,?,?,-30%,?,?,56µM*
COc1ccc(C2=NC(c3ccc(Cl)cc3)C(c3ccc(Cl)cc3)N2C(=O)N2CCNC(=O)C2)c(OC(C)C)c1 (stereo not given),.,.,-10%[12 µM],.,.,.
C=CCn1c(SCC(=O)c2ccc(O)c(O)c2)nnc1-c1cccc(Cl)c1,16µM*,?,40µM*,-14%,.,18µM*
CCOC(=O)N1CCN(Cc2nc3cc([N+](=O)[O-])ccc3n2C(C)C)CC1,8%,-7%,1%,2%,-1%,.
Cc1ccc2[nH]c(CSc3nnc(NC(=O)c4ccc(Cl)cc4)s3)cc(=O)c2c1,8%,-7%,-13%[60.1 µM],0%,-14%,.
SMILES,POLH inh,POLI inh,Pol kappa inh,FEN1 inhibitor,POLB inh,WRN inhibitor
C[N+]1(CC(=O)c2ccc(Br)cc2)CCOCC1,.,23%,7%,5%,.,.
C#CCOCCOCCOCCNc1nc(N2CCN(C(=O)CCCCCCCCCCNC(=O)[C@@H](CCC(=O)O)n3cc(CCCCCN)nn3)CC2)nc(N2CCN(C(=O)CCCCCCCCCCNC(=O)[C@H](CCCCN)n3cc(C[C@@H](C)CC)nn3)CC2)n1,89µM*,3%,16%,?,.,-8%
N#Cc1c(SCC(=O)Nc2ccccc2C(F)(F)F)sc2c(O)cc(=O)[nH]c12,?,32µM*,?,-20%,-16%,-3%[11.6 µM]
Cc1cc(C)n(-c2ncc3c(n2)N(CCO)CCOC3=O)n1,-1%,-8%,-4%,-5%,11%,-7%
CC(C)CCn1c(=O)c2sccc2n2c(CCCC(=O)Nc3ccc(F)c(Cl)c3)nnc12,-10%,1%,-5%,?,11%,.
O=C1C(=NO)CCc2ccccc21,18µM*,?,-23%,-4%,.,?
Cc1ccc(S(=O)(=O)c2nc(-c3ccco3)oc2SCC(=O)c2ccc(Cl)cc2)cc1,0%,?,3%,13%,1%,.
COC(=O)c1c2c(nc3ccccc13)CCC2,-12%,0%,7%,-7%,?,-10%
COc1ccc(CNC(=O)Nc2cc(C)cc(C)c2)cc1,-1%,20%,-1%,-3%,32µM*,0%
O=C(N/N=C/c1ccc([N+](=O)[O-])o1)c1ccccc1NS(=O)(=O)c1cccs1,56µM*,40µM*,-25%,?,?,-11%[11.6 µM]
Cc1c(C(=O)O)sc2nc(/C=C/c3cccc(O)c3)[nH]c(=O)c12,35µM*,?,-13%,?,-2%,?
O=C(c1cccc(S(=O)(=O)NCc2ccccc2)c1)N1CCN(c2ccccc2Cl)CC1,-17%,89µM*,-8%,-17%,.,-4%
CC1(C)CC(NCCN2CCN(C3=CC(=C(C#N)C#N)CC(C)(C)C3)CC2)=CC(=C(C#N)C#N)C1,-5%,79%,2%,7%,-13%,-3%
C#CCOCCOCCOCCNc1nc(N2CCN(C(=O)CCCCCCCCCCNC(=O)[C@@H](CCC(=O)O)n3cc(CCCCCN)nn3)CC2)nc(N2CCN(C(=O)CCCCCCCCCCNC(=O)[C@H](CO)n3cc(CCCCCN)nn3)CC2)n1,-18%,-4%,4%,-8%,.,-5%
CC(=O)N(O)C/C=C/c1cccc(Oc2ccccc2)c1,.,.,12%[60.1 µM],.,.,.
Cc1cc(C)cc(-n2c(SCC(=O)Nc3ccccc3F)nc3c(oc4ccccc43)c2=O)c1,-5%,17%,-8%,1%,9%,.
COc1ccc(C(=O)O/N=C2\C(=O)N(C)c3ccccc32)cc1,3%,-4%,0%,-13%,.,-5%
C=C(C(=O)O)c1ccc2ccccc2c1,.,79µM*,?,-18%,.,.
